# Shown are actives, neighbours in structure and some others; about 21% of the full set was active somewhere.
# Cycloheximide cs = counter-screen for Shiga toxin inhibitors: cycloheximide protein synthesis inhibition; 300,000 tested, 12% active; max response, %; cell reporter, cycloheximide protein synthesis inhibition counterscreen; in the data active means max response mostly above about 13%, no sharp cut-off; inactive means mostly below about 14%; further: read at 38.3 µM for the half of the compounds with a filed dose; 0% is about no effect
# Shiga inhibitor = blocks Shiga toxin action in Vero cells; Vero cells, Shiga toxin protein synthesis inhibition reporter; inhibition, % at 38.7 µM; 290,000 tested, 9.2% active; AID 2315; in the data active means inhibition mostly above about 28%, no sharp cut-off; inactive means mostly below about 43%; further: 0% is about no effect
# NS1 function inh = inhibitors of influenza NS1 protein function; Potency, µM (doses to about 46.1 µM), for inactives: at the highest dose activity, positive = more growth; 270,000 tested, 0.4% active; calls by dose curve; further: potency means the concentration at half of the fitted maximal effect; actives are rising curves; nearly all actives have a fitted effect of over 50% in size
#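 Recovery from NS1-induced slow growth read by OD600 in budding yeast switched to galactose assay medium (pH 6.0, -URA) at 1:100 dilution. Compound 23 nl per well; the matching strain lacking NS1 serves as control.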
# Pf growth 48h = P. falciparum growth inhibition at 48 hours (one generation) | P. falciparum luciferase growth in erythrocytes, 48 h | 310,000 tested, 5.9% active | Potency, µM (highest dose often 28.7 µM), without a hit: at the top dose activity change, negative = inhibition, actives largely listed as inhibitors | AID 504832; further: potency means the concentration at half of the fitted maximal effect; on the % scale 0 is the no-effect control and ±100 the full control effect
#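 Luciferase-expressing P. falciparum in infected erythrocytes (2% hematocrit, 0.1% parasitemia final) in RPMI 1640/0.5% Albumax were exposed to compound for 48 hours at 37 C, 5% CO2; growth read as luminescence.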
# Pf growth 96h = P. falciparum growth inhibition at 96 hours | P. falciparum luciferase reporter growth, 96 h | Potency, µM (doses to about 28.7 µM), for the others: at the top dose activity change, negative = inhibition, most hits filed as inhibitors | 320,000 tested, 6.9% active | AID 504834; further: potency means the concentration at half of the fitted maximal effect; on the % scale 0 is the no-effect control and ±100 the full control effect
#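 Two-generation exposure (96 h) targets delayed-death phenotype. Reporter parasites carrying integrated firefly luciferase, in red cells at 2% hematocrit and 0.05% parasitemia final, kept at 37 C, 5% CO2; luminescence loss indicates inhibition.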
# SARS PLP yeast = SARS-CoV PLP inhibition in yeast. S. cerevisiae expressing SARS-CoV PLpro, growth rescue. Potency, µM (doses to about 32.9 µM), for inactives: at the highest dose activity, positive = growth rescue, hits mostly activators. 330,000 tested, 0.19% active. AID 485353; calls by dose curve; further: potency means the concentration at half of the fitted maximal effect; 0% is about no effect; nearly all actives have a fitted effect of over 55% in size
# * marks the source's active call; other numbers are inactive results; ? = inconclusive; · = not tested or not shown; ! = not active in a repeat; [ ] = dose if it differs, or a comment. Unless noted, the call rests on the fitted dose curve; in most records, active means well fitted inhibition curve with a large enough effect; inconclusive means small, poorly fitted or top-dose-only effect, or another doubt; inactive means no such curve, though single readings can be large or run the other way.
SMILES,Cycloheximide cs,Shiga inhibitor,NS1 function inh,Pf growth 48h,Pf growth 96h,SARS PLP yeast
CCn1cc(/C=C(\NC(=O)c2ccccc2Cl)C(=O)N2CCN(C)CC2)c2ccccc21,-3.8,-6.5,4.1%,?,-4.6%,-1.9%
CC1CCN(CC(O)COCCOc2ccc(Br)cc2)CC1 (stereo not drawn),-4.3,-6.8,-6.5%,?,?,-7.2%
Cc1ccc(C(=O)N/C(=C\c2ccccc2)C(=O)NCc2cccnc2)cc1,15.0,-7.3,-0.1%,19.2%,?,0.1%
CCCCNC(=O)[C@@](CC)(ONc1ccccc1C(F)(F)F)c1cccc2ccccc12,·,·,·,8.28µM*,?,-2.9%
COc1cc2c(cc1OC)-c1cc(Nc3ccc4c(c3)OCCO4)nc(=O)n1CC2,66.9*,78.3*,-10.7%,98.4%,33.2%,2.0%
CCNC(=S)N/N=C(\C)c1ccc2c(c1)OCCO2,-2.6,48.8*,-23.0%,29.9%,28.6%,28.1%
Cc1cc(C)c2oc(-c3ccc(C)c(NC(=S)NC(=O)c4cccs4)c3)nc2c1,17.5*,38.8*,12.4%,74.3%,?,-1.2%
CC1(C(=O)NCc2ccc(Cl)c(Cl)c2)Oc2ccccc2NC1=O (stereo not drawn),-5.4,-7.3,·,?,?,0.4%
COc1ccc(-n2c(CN3CCN(Cc4ccccc4)CC3)nc3ccc([N+](=O)[O-])cc3c2=O)c(OC)c1,-0.6,-10.5,3.5%,?,?,1.3%
COc1ccccc1C(=O)C1CCCN(C(=O)c2cccnc2SC)C1 (stereo not drawn),7.1,12.2,0.1%,5.22µM*,67.5%,0.4%
COCCNC(=O)C1(C(F)(F)F)C/C(=C/CCO)CCCO1 (stereo not drawn),8.7,2.5,·,·,·,·
COc1ccc(-n2nc(C(=O)NCC(=O)NCc3ccc(F)cc3)c3ccccc3c2=O)cc1OC,-1.6,4.0,4.4%,19.7%,-35.2%,0.9%
Cc1ccc(S(=O)(=O)N(C)c2ccc(OCC(=O)Nc3nc4c(ccc5ccccc54)s3)cc2)cc1,2.3,2.4,0.5%,1.3%,-27.9%,-2.5%
Cc1nnc(Cl)c2nn(-c3ccccc3)c(C)c12,4.1,-3.5,10.2%,0.329µM*,0.586µM*,-9.7%
Cc1noc(C)c1COc1ccccc1C(=O)NC1CCC(C)CC1 (stereo not drawn),26.9*,55.2*,-13.1%,?,4.15µM*,-8.0%
CC(=O)Nc1ccc(S(=O)(=O)NCCc2cn3nc(C)c(C)nc3n2)cc1,16.4,-0.9,-18.3%,-3.8%,21.0%,?
Cc1ccc(C)c(OCC(=O)Nc2cc(C)on2)c1,22.2*,45.7,2.9%,58.1%,?,18.4%
Cc1csc2nc(NC(=O)c3ccccc3)sc(=O)c12,11.6*,25.7,-16.1%,61.8%,43.5%,-2.3%
O=C(Nc1cccc(C(=O)O)c1)Nc1ccc2c(c1)OCO2,29.7*,36.1*,?,231.0%,-26.2%,-3.3%
CC(=O)c1cccc(NC(=O)c2cccc(S(=O)(=O)N(C)C)c2)c1,12.5*,8.0,4.7%,33.5%,·,2.4%
COc1ccccc1CNC(=O)c1cn(C)c2ccc(S(=O)(=O)N3CCCC3)cc2c1=O,-6.3,5.2,·,?,?,-5.3%
CC(C)n1cnc2c(NCc3ccccc3)cc(N[C@H](C)CO)cc21,·,·,·,·,·,11.7%
Cc1cc(C(=O)N/N=C/C=C/c2ccccc2)n[nH]1,6.7,36.3,-1.9%,6.5%,-7.2%,-2.3%
O=C(Cn1c(=O)sc2ccccc21)NCc1ccccn1,18.4*,54.5*,4.6%,27.0%,?,6.2%
C/C(=N/NS(=O)(=O)c1ccc(C(C)(C)C)cc1)c1ccc2c(c1)OCO2,1.2,-2.6,-59.2%,53.7%,61.7%,-1.4%
SMILES,Cycloheximide cs,Shiga inhibitor,NS1 function inh,Pf growth 48h,Pf growth 96h,SARS PLP yeast
Cc1ccc(C2/C(=C(/O)c3ccc4c(c3)CC(C)O4)C(=O)C(=O)N2CCCn2ccnc2)cc1 (stereo not drawn),4.7,-7.1,-1.3%,11.6%,?,7.6%
CCN(CC)c1ccc(C(=O)OCc2c(C)noc2C)cc1,7.0,-3.1,·,-10.9%,8.6%,-6.9%
C#CCOCCOCCOCCNc1nc(N2CCN(C(=O)[C@H]([C@@H](C)CC)n3cc([C@@H](N)CO)nn3)CC2)nc(N2CCN(C(=O)[C@H](Cc3cc4ccccc4[nH]3)n3cc([C@@H](N)Cc4ccc(O)cc4)nn3)CC2)n1,-4.5,13.7,-62.6%,-99.9%,2.94µM*,-5.2%
CC(C)(C)C(=O)N1CCN(c2ncccc2C(F)(F)F)CC1,4.6,9.2,-3.9%,?,0.0%,-1.5%
Cc1cc2ccccc2c(=O)[nH]1,-0.6,-3.3,16.0%,27.3%,63.3%,4.0%
Cc1nc2ccc(NC(=O)c3cccnc3)cc2s1,8.2,54.6,·,1.6%,23.4%,-2.9%
COc1ccc(N2CCN(CC(=O)c3ccc(Cl)cc3)CC2)cc1,2.1,-4.2,-1.5%,?,?,-0.3%
Cc1ccccc1-c1nc(-c2ccc(NC(=O)c3cccs3)cc2)no1,46.0*,82.4*,-21.8%,?,23.4%,0.5%
CC(NCc1cccc(Cl)c1Cl)C(O)c1ccccc1 (stereo not drawn),-1.8,-7.0,9.6%,9.28µM*,4.65µM*,24.3%
COc1cccc(-n2c([S-])c(C(=O)Nc3ccc(S(=O)(=O)N4CCOCC4)cc3)[n+]3cc(C(N)=O)ccc23)c1,8.6,8.4,14.6%,?,?,0.2%
CCC(=O)N1CCc2nc(-c3ccccc3)sc2C1,24.9*,69.4*,-1.8%,2.9%,-14.2%,7.0%
O=C(O)c1cn(-c2ccc(F)c(F)c2)c2c(F)c(F)c(F)c(F)c2c1=O,-2.1,-15.0,-27.9%,0.7%,15.0%,-11.4%
COc1c(C(=O)Nc2nccs2)ccc2ccccc12,37.8*,93.3*,-3.7%,119.9%,467.0%,-3.9%
O=C(CCc1ccccc1)NC1(Cc2ccccc2)CCN(CCCc2ccccc2)C1=O (stereo not drawn),·,·,·,?,?,1.4%
Cc1ccc(S(=O)(=O)N(C)C)cc1-n1c(SCC(=O)Nc2ccc(F)c(F)c2F)nc2ccccc2c1=O,-2.9,-7.2,14.0%,?,?,-8.3%
COc1ccc(CC(C(=O)Nc2cccc(F)c2)c2nn[nH]n2)c(OC)c1 (stereo not drawn),16.8*,38.0,0.1%,12.6%,·,-5.0%
COC(=O)c1ccc(OC(=O)c2ccc(OCc3c(C)noc3C)c(OC)c2)cc1,2.4,-5.3,4.5%,14.5%,10.4µM*,6.7%
Cc1ccc(C(=O)CC(=O)c2cccc(F)c2)c(O)c1,35.9*,77.3*,-80.0%,·,?,-2.6%
COc1ccc(-c2nc(SCC(=O)NC3CCCCC3)n[nH]2)cc1,23.6*,20.3,-2.5%,1.1%,?,-0.1%
O=C(Cc1ccccc1)Nc1nc(-c2ccc(F)c(F)c2)cs1,14.2,42.4,2.2%,?,-17.5%,-1.5%
CCOC(=O)Cc1csc(NC(=O)c2c(O)c3ccccc3n(CCC(C)C)c2=O)n1,-2.5,-4.0,1.4%,?,-17.9%,0.3%
CCOC(=O)[C@@H]1[C@H]2COc3ccccc3[C@@H]2N2C(=O)N(c3ccc(Cl)cc3)C(=O)[C@@]12C,-1.4,-5.3,-4.6%,-6.1%,10.4%,-3.9%
